Laboratory results as given in PubChem BioAssay (Tox21).
A number with no mark means an inactive call. Records with an inconclusive call do not appear. A call without a number means that no potency is given here. The source made the active and inactive calls. Calls come from the whole dose curve; as a rule, active = well fitted curve in the direction sought with a large enough effect in the repeat runs; inconclusive = weak or mixed curves; inactive = no such curve, though single readings can be large; an effect the other way counts as inactive or inconclusive.

Legend:
[1] = qHTS RealTime-Glo MT Cell Viability Assay in HepG2 cells - 40 hour (AID 1224870); note: nearly all actives have a fitted effect of over 50% in size
Outline: (§1)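 Real-time viability: cells seeded at 600 per well together with NanoLuc and cell-permeant prosubstrate, compounds added after 5 h incubation. Luminescence tracked at 0, 8, 16, 24, 32 and 40 h of exposure.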

[2] = A CellTox Green Cytotoxicity Assay to monitor cytotoxicity in HEK293 cells - 40 hour (AID 1224871); note: nearly all actives have a fitted effect of over 45% in size
Outline: (§2)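 Fluorescence intensity, read at 0, 8, 16, 24, 32 and 40 h of compound treatment, reflected dye binding to DNA of dead HEK293 cells; compounds (23 nL, DMSO) were added 5 h after plating cells with reagent.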

[3] = qHTS RealTime-Glo MT Cell Viability Assay in HEK293 cells - 16 hour (AID 1224872); note: top concentration of the series differs between compounds; nearly all actives have a fitted effect of over 50% in size
Outline: (§3)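 Viability tracked continuously by luminescence as live cells reduce a prosubstrate for NanoLuc; HEK293 cells preincubated 5 h, compound-treated at 37 C, and read at 0, 8, 16, 24, 32 and 40 h.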

[4] = qHTS RealTime-Glo MT Cell Viability Assay in HepG2 cells - 8 hour (AID 1224873); note: nearly all actives have a fitted effect of over 55% in size
Outline: as §1

[5] = qHTS RealTime-Glo MT Cell Viability Assay in HEK293 cells - 40 hour (AID 1224874); details: RealTime-Glo luminescence; max response: active compounds read low; note: nearly all actives have a fitted effect of over 50% in size
Outline: (§4)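 Viable HEK293 cells reduce a cell-permeant prosubstrate; the product diffuses out and is consumed by NanoLuc in the medium to give light. Compounds went in after a 5 h incubation and plates were read over the treatment course.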

[6] = A CellTox Green Cytotoxicity Assay to monitor cytotoxicity in HEK293 cells - 24 hour (AID 1224875); note: series mostly up to about 77 µM; nearly all actives have a fitted effect of over 45% in size
Outline: as §2

[7] = A CellTox Green Cytotoxicity Assay to monitor cytotoxicity in HepG2 cells - 16 hour (AID 1224876); note: nearly all actives have a fitted effect of over 45% in size
Outline: (§5)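 Using 1536-well format, dye-containing HepG2 suspension was seeded, allowed 5 h at 37 C/5% CO2, dosed by pintool with compounds, positive and negative controls, and imaged for fluorescence across 40 h.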

[8] = qHTS RealTime-Glo MT Cell Viability Assay in HepG2 cells - 32 hour (AID 1224877); note: nearly all actives have a fitted effect of over 55% in size
Outline: (§6)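 Viability was tracked continuously by NanoLuc luminescence from prosubstrate reduced by living HepG2 cells, at successive time points over 40 h of compound exposure. Cells with reagent were preincubated 5 h at 37 °C before compound addition.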

[9] = A CellTox Green Cytotoxicity Assay to monitor cytotoxicity in HepG2 cells - 24 hour (AID 1224878); note: nearly all actives have a fitted effect of over 45% in size
Outline: as §5

[10] = A CellTox Green Cytotoxicity Assay to monitor cytotoxicity in HepG2 cells - 40 hour (AID 1224879); note: nearly all actives have a fitted effect of over 40% in size
Outline: as §5

[11] = qHTS RealTime-Glo MT Cell Viability Assay in HEK293 cells - 0 hour (AID 1224880); note: nearly all actives have a fitted effect of over 45% in size; note: potency is the fitted concentration of half-maximal effect
Outline: as §4

[12] = A CellTox Green Cytotoxicity Assay to monitor cytotoxicity in HEK293 cells - 32 hour (AID 1224881); note: nearly all actives have a fitted effect of over 40% in size
Outline: as §2

[13] = A CellTox Green Cytotoxicity Assay to monitor cytotoxicity in HepG2 cells - 0 hour (AID 1224882); note: nearly all actives have a fitted effect of over 35% in size
Outline: as §5

[14] = A CellTox Green Cytotoxicity Assay to monitor cytotoxicity in HepG2 cells - 32 hour (AID 1224883); note: nearly all actives have a fitted effect of over 50% in size
Outline: as §5

[15] = A CellTox Green Cytotoxicity Assay to monitor cytotoxicity in HEK293 cells - 8 hour (AID 1224884); note: nearly all actives have a fitted effect of over 35% in size
Outline: as §2

[16] = qHTS RealTime-Glo MT Cell Viability Assay in HepG2 cells - 16 hour (AID 1224885); note: nearly all actives have a fitted effect of over 50% in size
Outline: as §6

[17] = qHTS RealTime-Glo MT Cell Viability Assay in HEK293 cells - 24 hour (AID 1224886)
Outline: as §3

[18] = A CellTox Green Cytotoxicity Assay to monitor cytotoxicity in HEK293 cells - 16 hour (AID 1224888); note: nearly all actives have a fitted effect of over 35% in size
Outline: as §2

[19] = qHTS RealTime-Glo MT Cell Viability Assay in HepG2 cells - 0 hour (AID 1224889); note: nearly all actives have a fitted effect of over 50% in size; note: potency is the fitted concentration of half-maximal effect
Outline: as §6

[20] = qHTS RealTime-Glo MT Cell Viability Assay in HEK293 cells - 8 hour (AID 1224887)
Outline: as §4

With CC(=O)OCC(=O)[C@@]1(O)CCC2C3CCC4=CC(=O)CC[C@]4(C)C3[C@@H](O)C[C@@]21C (some centres not stated) the Potency [1] was “inactive”, the Potency [2] was “inactive” and the Potency [3] was “inactive”. The Potency [4] was “inactive”, the max response [5] was -13.4% and the Potency [6] was “inactive”. The Potency [7] was “inactive”, the Potency [8] was “inactive” and the Potency [9] was “inactive”. For the same compound, the Potency [10] was “inactive”, the Potency [11] was 8.49 µM (active) and the Potency [12] was “inactive”. For the same compound, the Potency [13] was “inactive”, the Potency [14] was “inactive” and the Potency [15] was “inactive”. The Potency [16] was “inactive”, the Potency [17] was “inactive” and the Potency [18] was “inactive”. The Potency [19] was 2.39 µM (active).

In the case of c1ccc([C@H]2CN3CCSC3=N2)cc1, the Potency [1] is reported as “inactive”, the Potency [2] is reported as “inactive” and the Potency [3] is reported as “inactive”. The Potency [4] was “inactive”, the max response [5] was 3.46% and the Potency [6] was “inactive”. The Potency [7] was “inactive”, the Potency [8] was “inactive” and the Potency [9] was “inactive”. For the same compound, the Potency [10] was “inactive”, the Potency [11] was “inactive” and the Potency [12] was “inactive”. The Potency [13] was “inactive”, the Potency [14] was “inactive” and the Potency [15] was “inactive”. The Potency [16] was “inactive”, the Potency [17] was “inactive” and the Potency [18] was “inactive”. The Potency [19] was “inactive”.

In the case of NC(=O)Nc1ccccc1, the Potency [1] is reported as “inactive”, the Potency [2] is reported as “inactive” and the Potency [3] is reported as “inactive”. The Potency [4] was “inactive”, the max response [5] was 3.44% and the Potency [6] was “inactive”. The Potency [7] was “inactive”, the Potency [8] was “inactive” and the Potency [9] was “inactive”. The Potency [10] was “inactive”, the Potency [11] was “inactive” and the Potency [12] was “inactive”. The Potency [13] was “inactive”, the Potency [14] was “inactive” and the Potency [15] was “inactive”. For the same compound, the Potency [16] was “inactive”, the Potency [17] was “inactive” and the Potency [20] was “inactive”. For the same compound, the Potency [19] was “inactive”.

With COC(=O)c1cc(C(=O)OC)cc(S(=O)(=O)O)c1 the Potency [1] was “inactive”, the Potency [2] was “inactive” and the Potency [3] was “inactive”. The Potency [4] was “inactive”, the max response [5] was -1.13% and the Potency [6] was “inactive”. For the same compound, the Potency [7] was “inactive”, the Potency [8] was “inactive” and the Potency [9] was “inactive”. For the same compound, the Potency [10] was “inactive”, the Potency [11] was “inactive” and the Potency [12] was “inactive”. For the same compound, the Potency [14] was “inactive”, the Potency [15] was “inactive” and the Potency [16] was “inactive”. The Potency [17] was “inactive”, the Potency [20] was “inactive” and the Potency [18] was “inactive”. The Potency [19] was “inactive”.

For CC(=O)Nc1ccc(S(N)(=O)=O)cc1, the Potency [1] was “inactive”, the Potency [2] was “inactive” and the Potency [3] was “inactive”. The Potency [4] was “inactive”, the max response [5] was 14.7% and the Potency [6] was “inactive”. The Potency [7] was “inactive”, the Potency [8] was “inactive” and the Potency [9] was “inactive”. The Potency [10] was “inactive”, the Potency [11] was “inactive” and the Potency [12] was “inactive”. The Potency [14] was “inactive”, the Potency [15] was “inactive” and the Potency [16] was “inactive”. For the same compound, the Potency [17] was “inactive”, the Potency [20] was “inactive” and the Potency [18] was “inactive”. The Potency [19] was “inactive”.

With N=C(N)c1ccc(OCCCOc2ccc(C(=N)N)cc2)cc1 the Potency [1] was “inactive”, the Potency [2] was “inactive” and the Potency [3] was “inactive”. The Potency [4] was “inactive”, the max response [5] was 1.81% and the Potency [6] was “inactive”. For the same compound, the Potency [7] was “inactive”, the Potency [8] was “inactive” and the Potency [9] was “inactive”. For the same compound, the Potency [10] was “inactive”, the Potency [11] was “inactive” and the Potency [12] was “inactive”. For the same compound, the Potency [13] was “inactive”, the Potency [14] was “inactive” and the Potency [15] was “inactive”. The Potency [16] was “inactive”, the Potency [17] was “inactive” and the Potency [18] was “inactive”. The Potency [19] was “inactive”.

With CC(C)CNCC(C)C the Potency [1] was “inactive”, the Potency [2] was “inactive” and the Potency [3] was “inactive”. For the same compound, the Potency [4] was “inactive”, the max response [5] was 0.947% and the Potency [6] was “inactive”. The Potency [7] was “inactive”, the Potency [8] was “inactive” and the Potency [9] was “inactive”. The Potency [10] was “inactive”, the Potency [11] was “inactive” and the Potency [12] was “inactive”. The Potency [14] was “inactive”, the Potency [15] was “inactive” and the Potency [16] was “inactive”. The Potency [17] was “inactive”, the Potency [20] was “inactive” and the Potency [18] was “inactive”. For the same compound, the Potency [19] was “inactive”.

In the case of C1OCOCO1, the Potency [1] is reported as “inactive”, the Potency [2] is reported as “inactive” and the Potency [3] is reported as “inactive”. The Potency [4] was “inactive”, the max response [5] was 2.99% and the Potency [6] was “inactive”. For the same compound, the Potency [7] was “inactive”, the Potency [8] was “inactive” and the Potency [9] was “inactive”. The Potency [10] was “inactive”, the Potency [11] was “inactive” and the Potency [12] was “inactive”. For the same compound, the Potency [13] was “inactive”, the Potency [14] was “inactive” and the Potency [15] was “inactive”. For the same compound, the Potency [16] was “inactive”, the Potency [17] was “inactive” and the Potency [18] was “inactive”. For the same compound, the Potency [19] was “inactive”.

With COC(C)(C)CCCC(C)CC=O (configuration not stated) the Potency [1] was “inactive”, the Potency [2] was “inactive” and the Potency [3] was “inactive”. For the same compound, the Potency [4] was “inactive”, the max response [5] was 3.83% and the Potency [6] was “inactive”. The Potency [7] was “inactive”, the Potency [8] was “inactive” and the Potency [9] was “inactive”. The Potency [10] was “inactive”, the Potency [11] was “inactive” and the Potency [12] was “inactive”. The Potency [14] was “inactive”, the Potency [15] was “inactive” and the Potency [16] was “inactive”. For the same compound, the Potency [17] was “inactive”, the Potency [20] was “inactive” and the Potency [18] was “inactive”. For the same compound, the Potency [19] was “inactive”.

With COC(=O)NN the Potency [1] was “inactive”, the Potency [2] was “inactive” and the Potency [3] was “inactive”. The Potency [4] was “inactive”, the max response [5] was 1.74% and the Potency [6] was “inactive”. The Potency [7] was “inactive”, the Potency [8] was “inactive” and the Potency [9] was “inactive”. The Potency [10] was “inactive”, the Potency [11] was “inactive” and the Potency [12] was “inactive”. For the same compound, the Potency [13] was “inactive”, the Potency [14] was “inactive” and the Potency [15] was “inactive”. The Potency [16] was “inactive”, the Potency [17] was “inactive” and the Potency [20] was “inactive”. For the same compound, the Potency [19] was “inactive”.

For Cc1nc2c([nH]1)c(=O)n(C)c(=O)n2Cc1ccco1, the Potency [1] was “inactive”, the Potency [2] was “inactive” and the Potency [3] was “inactive”. For the same compound, the Potency [4] was “inactive”, the max response [5] was 1.42% and the Potency [6] was “inactive”. The Potency [7] was “inactive”, the Potency [8] was “inactive” and the Potency [9] was “inactive”. The Potency [10] was “inactive”, the Potency [11] was “inactive” and the Potency [12] was “inactive”. The Potency [14] was “inactive”, the Potency [15] was “inactive” and the Potency [16] was “inactive”. The Potency [17] was “inactive”, the Potency [20] was “inactive” and the Potency [18] was “inactive”. For the same compound, the Potency [19] was “inactive”.

For Cc1cc(O)cc2c1O[C@](C)(CCC[C@H](C)CCC[C@H](C)CCCC(C)C)CC2, the Potency [1] was “inactive”, the Potency [2] was “inactive” and the Potency [3] was “inactive”. For the same compound, the Potency [4] was “inactive”, the max response [5] was 5.25% and the Potency [6] was “inactive”. The Potency [7] was “inactive”, the Potency [8] was “inactive” and the Potency [9] was “inactive”. The Potency [10] was “inactive”, the Potency [11] was “inactive” and the Potency [12] was “inactive”. For the same compound, the Potency [14] was “inactive”, the Potency [15] was “inactive” and the Potency [16] was “inactive”. For the same compound, the Potency [17] was “inactive”, the Potency [20] was “inactive” and the Potency [18] was “inactive”. For the same compound, the Potency [19] was “inactive”.

In the case of NS(=O)(=O)c1cc2c(cc1Cl)NC(C1CC3C=CC1C3)NS2(=O)=O (configuration not stated), the Potency [1] is reported as “inactive”, the Potency [2] is reported as “inactive” and the Potency [3] is reported as “inactive”. For the same compound, the Potency [4] was “inactive”, the max response [5] was 11.9% and the Potency [6] was “inactive”. The Potency [7] was “inactive”, the Potency [8] was “inactive” and the Potency [9] was “inactive”. For the same compound, the Potency [10] was “inactive”, the Potency [11] was “inactive” and the Potency [12] was “inactive”. The Potency [13] was “inactive”, the Potency [14] was “inactive” and the Potency [15] was “inactive”. The Potency [16] was “inactive”, the Potency [17] was “inactive” and the Potency [18] was “inactive”. The Potency [19] was “inactive”.
